Reference: PubChem BioAssay AID1159580 (chemical genetic matrix, 2015)
In all, about 5,500 compounds went through this assay and about 2,000 (36%) were called active. Not shown: some 18% with an inconclusive outcome. Cut-off read from the data, not from the text of the source: active = normalized growth mostly below about 0.91 (no sharp cut-off); inconclusive = no clear call, values can overlap the other calls; inactive = mostly above about 0.92. This is one part of the list.

Experiment: chemical genetic growth profiling, strain panel (AID 1159580);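 note: tested at 20 µM; growth read once vehicle control cultures reached saturation at 30 °C; 1 = growth at the plate median or of vehicle wells; lower values mean less growth of the strain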
Details: growth OD

Measured: normalized growth

C=CC1=C(C(=O)O)N2C(=O)[C@@H](NC(=O)/C(=N/O)c3csc(N)n3)[C@H]2SC1
inactive: S. cerevisiae deletion strains, locus YJR066W, strain TOR1, active compounds read low 0.95 | S. cerevisiae deletion strains, locus YJR075W, strain HOC1, active compounds read low 1.01 | S. cerevisiae deletion strains, locus YKL009W, strain mrt4, active compounds read low 0.995 | S. cerevisiae deletion strains, locus YKL068W, active compounds read low 1 | S. cerevisiae deletion strains, locus YKL085W, strain MDH1 (second series), active compounds read low 0.989 | S. cerevisiae deletion strains, locus YKL085W, strain MDH1, active compounds read low 0.989 | S. cerevisiae deletion strains, locus YKL160W, strain elf1, active compounds read low 1.02 | S. cerevisiae deletion strains, locus YKL190W, strain CNB1, active compounds read low 1.02 | S. cerevisiae deletion strains, locus YKR001C, strain vps1, active compounds read low 0.979 | S. cerevisiae deletion strains, locus YKR026C, strain gcn3, active compounds read low 1.03 | S. cerevisiae deletion strains, locus YKR091W, strain srl3, active compounds read low 1.02 | S. cerevisiae deletion strains, locus YLL001W, strain dnm1, active compounds read low 1.02 | S. cerevisiae deletion strains, locus YLL026W, active compounds read low 1.03 | S. cerevisiae deletion strains, locus YLL041C, strain sdh2, active compounds read low 1.02 | S. cerevisiae deletion strains, locus YLR027C, strain aat2, active compounds read low 1.02 | S. cerevisiae deletion strains, locus YLR039C, strain RIC1, active compounds read low 1.04 | S. cerevisiae deletion strains, locus YLR058C, strain SHM2, active compounds read low 0.996 | S. cerevisiae deletion strains, locus YLR102C, strain apc9, active compounds read low 0.997 | S. cerevisiae deletion strains, locus YLR113W, strain HOG1, active compounds read low 1.02 | S. cerevisiae deletion strains, locus YLR221C, strain rsa3, active compounds read low 1.04 | S. cerevisiae deletion strains, locus YLR258W, strain gsy2, active compounds read low 1.02 | S. cerevisiae deletion strains, locus YLR262C, strain YPT6 (second series), active compounds read low 1.04 | S. cerevisiae deletion strains, locus YLR262C, strain YPT6, active compounds read low 1.02 | S. cerevisiae deletion strains, locus YLR268W, strain sec22, active compounds read low 1 | S. cerevisiae deletion strains, locus YLR320W, strain mms22, active compounds read low 1.02 | S. cerevisiae deletion strains, locus YLR330W, strain CHS5, active compounds read low 0.992 | S. cerevisiae deletion strains, locus YLR342W, strain FKS1 (second series), active compounds read low 1.02 | S. cerevisiae deletion strains, locus YLR342W, strain FKS1, active compounds read low 1.03 | S. cerevisiae deletion strains, locus YLR357W, strain rsc2, active compounds read low 1.02 | S. cerevisiae deletion strains, locus YLR370C, strain arc18, active compounds read low 1.02 | S. cerevisiae deletion strains, locus YLR371W, strain rom2, active compounds read low 0.994 | S. cerevisiae deletion strains, locus YLR384C, strain iki3, active compounds read low 1.02 | S. cerevisiae deletion strains, locus YLR418C, strain cdc73, active compounds read low 0.998 | S. cerevisiae deletion strains, locus YML016C, strain PPZ1, active compounds read low 0.987 | S. cerevisiae deletion strains, locus YML032C, strain rad52, active compounds read low 1 | S. cerevisiae deletion strains, locus YML120C, strain ndi1, active compounds read low 1.02 | S. cerevisiae deletion strains, locus YML124C, strain tub3, active compounds read low 0.993 | S. cerevisiae deletion strains, locus YMR058W, strain fet3, active compounds read low 1.01 | S. cerevisiae deletion strains, locus YMR078C, strain ctf18, active compounds read low 0.989 | S. cerevisiae deletion strains, locus YMR125W, strain sto1, active compounds read low 1.03 | S. cerevisiae deletion strains, locus YMR129W, active compounds read low 1.01 | S. cerevisiae deletion strains, locus YMR205C, strain PFK2, active compounds read low 1.03 | S. cerevisiae deletion strains, locus YMR223W, strain ubp8, active compounds read low 0.994 | S. cerevisiae deletion strains, locus YMR231W, strain pep5, active compounds read low 1.02 | S. cerevisiae deletion strains, locus YMR263W, strain SAP30, active compounds read low 1.04 | S. cerevisiae deletion strains, locus YMR307W, strain GAS1, active compounds read low 1.05 | S. cerevisiae deletion strains, locus YNL067W, strain RPL9B, active compounds read low 1.08 | S. cerevisiae deletion strains, locus YNL071W, strain lat1, active compounds read low 1.02 | S. cerevisiae deletion strains, locus YNL128W, strain TEP1, active compounds read low 1.02 | S. cerevisiae deletion strains, locus YNL153C, strain GIM3, active compounds read low 1 | S. cerevisiae deletion strains, locus YNL183C, strain NPR1, active compounds read low 0.956 | S. cerevisiae deletion strains, locus YNL209W, strain ssb2, active compounds read low 1.01 | S. cerevisiae deletion strains, locus YNL233W, strain BNI4, active compounds read low 1 | S. cerevisiae deletion strains, locus YNL248C, strain rpa49, active compounds read low 1.04 | S. cerevisiae deletion strains, locus YNL250W, strain rad50, active compounds read low 0.99 | S. cerevisiae deletion strains, locus YNL271C, strain bni1, active compounds read low 0.99 | S. cerevisiae deletion strains, locus YNL298W, strain CLA4, active compounds read low 0.982 | S. cerevisiae deletion strains, locus YNL307C, strain MCK1, active compounds read low 1.01 | S. cerevisiae deletion strains, locus YNL322C, strain KRE1 (second series), active compounds read low 1.04 | S. cerevisiae deletion strains, locus YNL322C, strain KRE1, active compounds read low 1 | S. cerevisiae deletion strains, locus YNR049C, strain mso1, active compounds read low 1.02 | S. cerevisiae deletion strains, locus YNR052C, strain pop2, active compounds read low 1 | S. cerevisiae deletion strains, locus YOL006C, strain TOP1, active compounds read low 0.995 | S. cerevisiae deletion strains, locus YOL012C, strain htz1 1.75 | S. cerevisiae deletion strains, locus YOR001W, strain rrp6, active compounds read low 1.03 | S. cerevisiae deletion strains, locus YOR061W, strain CKA2, active compounds read low 0.994 | S. cerevisiae deletion strains, locus YOR069W, strain VPS5, active compounds read low 0.998 | S. cerevisiae deletion strains, locus YOR070C, strain gyp1, active compounds read low 1.01 | S. cerevisiae deletion strains, locus YOR080W, strain dia2, active compounds read low 1.04 | S. cerevisiae deletion strains, locus YOR083W, strain WHI5, active compounds read low 1.02 | S. cerevisiae deletion strains, locus YOR106W, strain vam3, active compounds read low 1.03 | S. cerevisiae deletion strains, locus YOR136W, strain idh2, active compounds read low 0.988 | S. cerevisiae deletion strains, locus YOR144C, strain elg1, active compounds read low 0.979 | S. cerevisiae deletion strains, locus YOR184W, strain ser1, active compounds read low 0.993 | S. cerevisiae deletion strains, locus YOR231W, strain MKK1, active compounds read low 0.978 | S. cerevisiae deletion strains, locus YOR265W, strain rbl2, active compounds read low 1.02 | S. cerevisiae deletion strains, locus YOR270C, strain vph1, active compounds read low 1.03 | S. cerevisiae deletion strains, locus YOR290C, strain snf2, active compounds read low 1.01 | S. cerevisiae deletion strains, locus YOR316C, strain cot1, active compounds read low 0.994 | S. cerevisiae deletion strains, locus YPL051W, strain arl3, active compounds read low 1.03 | S. cerevisiae deletion strains, locus YPL055C, strain LGE1, active compounds read low 1.03 | S. cerevisiae deletion strains, locus YPL078C, strain atp4, active compounds read low 1.02 | S. cerevisiae deletion strains, locus YPL106C, strain sse1, active compounds read low 1.04 | S. cerevisiae deletion strains, locus YPL240C, strain hsp82, active compounds read low 1.03 | S. cerevisiae deletion strains, locus YPL241C, strain CIN2, active compounds read low 1.01 | S. cerevisiae deletion strains, locus YPL256C, strain CLN2, active compounds read low 0.957 | S. cerevisiae deletion strains, locus YPR141C, strain kar3, active compounds read low 0.984 | S. cerevisiae deletion strains, locus YPR163C, strain tif3, active compounds read low 0.991 | S. cerevisiae deletion strains, locus YPR167C, strain met16, active compounds read low 0.994 | S. cerevisiae deletion strains, strain wtn01, active compounds read low 0.993 | S. cerevisiae strains, strain wild type, active compounds read low 1.03
